Reference: PubChem BioAssay (NCATS)
Inconclusive results are not listed. Active and inactive are the calls of the source. Calls follow the shape of the dose curve; as a rule, active = well fitted curve in the direction sought with a large enough effect; inconclusive = small, poorly fitted or top-dose-only effect, or another doubt; inactive = no such curve, though single readings can be large; an effect the other way counts as inactive or inconclusive.

Key:
[1] = biological target: ATP-dependent 6-phosphofructokinase (Trypanosoma brucei brucei) (UniProt O15648); assay: qHTS Assay to Find Inhibitors of T. brucei phosphofructokinase: hit validation (AID 492961);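 also: luminescence reports ADP formed as PFK phosphorylates fructose-6-phosphate with ATP; % is scaled to controls: 0 for no effect and ±100 for the full control effect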
ATP-dependent 6-phosphofructokinase (Trypanosoma brucei brucei), sequence (O15648 whole entry, looked up): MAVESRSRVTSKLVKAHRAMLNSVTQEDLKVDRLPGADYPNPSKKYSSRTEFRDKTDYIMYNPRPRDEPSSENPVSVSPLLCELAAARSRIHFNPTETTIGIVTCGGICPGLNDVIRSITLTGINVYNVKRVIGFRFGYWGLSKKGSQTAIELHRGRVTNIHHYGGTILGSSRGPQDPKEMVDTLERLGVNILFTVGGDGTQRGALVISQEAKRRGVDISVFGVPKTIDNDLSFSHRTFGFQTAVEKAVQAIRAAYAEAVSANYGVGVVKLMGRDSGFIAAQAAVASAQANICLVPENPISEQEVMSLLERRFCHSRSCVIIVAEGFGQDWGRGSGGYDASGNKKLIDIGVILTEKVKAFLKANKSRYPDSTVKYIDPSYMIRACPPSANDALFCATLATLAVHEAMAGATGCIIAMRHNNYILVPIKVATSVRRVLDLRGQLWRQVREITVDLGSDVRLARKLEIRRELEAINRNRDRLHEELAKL
How it was run: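 Measures ADP output of PFK (1.25 nM) at 0.1 mM ATP, 0.5 mM F6P, pH 8.0 TEA buffer with 5 mM MgCl2. No-enzyme wells define full inhibition; uninhibited enzyme wells define zero.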

[2] = qHTS profiling for inhibitors of Plasmodium falciparum proliferation (AID 504749); also: nearly all actives have a fitted effect of over 60% in size; also: potency is read from the fitted curve at half-maximal effect;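 as to activity, negative = inhibition: 0% = DMSO vehicle and full inhibition = artemisinin control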; details: P. falciparum in erythrocytes, SYBR Green DNA, 72 h
How it was run: (§1)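 In a 72 h erythrocytic culture (37 C, humidified, 5% CO2) at 2.5% hematocrit and 0.3% starting parasitemia, compounds were tested; SYBR Green I in detergent lysis buffer stained parasite DNA overnight.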

3D7 = assay: as above; details: P. falciparum in erythrocytes, SYBR Green DNA, 72 h; series mostly up to 28.7 µM
How it was run: as §1

AA1029 = assay: as above; details: P. falciparum in erythrocytes, SYBR Green DNA, 72 h; series mostly up to 28.7 µM
How it was run: as §1

AS120 = assay: as above; details: P. falciparum in erythrocytes, SYBR Green DNA, 72 h; series mostly up to 28.7 µM
How it was run: as §1

ATS189 = assay: as above; details: P. falciparum in erythrocytes, SYBR Green DNA, 72 h; series mostly up to 28.7 µM
How it was run: as §1

CP185 = assay: as above; details: P. falciparum in erythrocytes, SYBR Green DNA, 72 h; series mostly up to 28.7 µM
How it was run: as §1

CP191 = assay: as above; details: P. falciparum in erythrocytes, SYBR Green DNA, 72 h; series mostly up to 28.7 µM
How it was run: as §1

CP194 = assay: as above; details: P. falciparum in erythrocytes, SYBR Green DNA, 72 h; series mostly up to 28.7 µM
How it was run: as §1

CP217 = assay: as above; details: P. falciparum in erythrocytes, SYBR Green DNA, 72 h; series mostly up to 28.7 µM
How it was run: as §1

CP237 = assay: as above; details: P. falciparum in erythrocytes, SYBR Green DNA, 72 h; series mostly up to 28.7 µM
How it was run: as §1

CP238 = assay: as above; details: P. falciparum in erythrocytes, SYBR Green DNA, 72 h; series mostly up to 28.7 µM
How it was run: as §1

CP252 = assay: as above; details: P. falciparum in erythrocytes, SYBR Green DNA, 72 h; series mostly up to 28.7 µM
How it was run: as §1

CP265 = assay: as above; details: P. falciparum in erythrocytes, SYBR Green DNA, 72 h; series mostly up to 28.7 µM
How it was run: as §1

CP286 = assay: as above; details: P. falciparum in erythrocytes, SYBR Green DNA, 72 h; series mostly up to 28.7 µM
How it was run: as §1

DFO2036 = assay: as above; details: P. falciparum in erythrocytes, SYBR Green DNA, 72 h; series mostly up to 28.7 µM
How it was run: as §1

DIV30 = assay: as above; details: P. falciparum in erythrocytes, SYBR Green DNA, 72 h; series mostly up to 28.7 µM
How it was run: as §1

Dd2 = assay: as above; details: P. falciparum in erythrocytes, SYBR Green DNA, 72 h; series mostly up to 28.7 µM
How it was run: as §1

N140 = assay: as above; details: P. falciparum in erythrocytes, SYBR Green DNA, 72 h; series mostly up to 28.7 µM
How it was run: as §1

P94_40 = assay: as above; details: P. falciparum in erythrocytes, SYBR Green DNA, 72 h; series mostly up to 28.7 µM
How it was run: as §1

[3] = at 28.7 µM (top of the series), parasite line A
[4] = at 28.7 µM (top of the series), parasite line B

CCN1CCN(C(=O)NC(C(=O)NC2C(=O)N3C(C(=O)O)=C(CSc4nnnn4C)CSC23)c2ccc(O)cc2)C(=O)C1=O (stereo not given)
inactive: Potency [1] | activity, negative = inhibition [2, 3] 1.12% | activity, negative = inhibition [2, 4] -9.29% | Potency (3D7) | Potency (AA1029) | Potency (AS120) | Potency (ATS189) | Potency (CP185) | Potency (CP191) | Potency (CP194) | Potency (CP217) | Potency (CP237) | Potency (CP238) | Potency (CP252) | Potency (CP265) | Potency (CP286) | Potency (DFO2036) | Potency (DIV30) | Potency (Dd2) | Potency (N140) | Potency (P94_40)

NC[C@@H]1O[C@H](OC2[C@@H](CO)O[C@@H](OC3[C@H](O)[C@H](N)C[C@H](N)[C@H]3OC3O[C@H](CO)[C@@H](O)[C@H](O)[C@@H]3N)[C@H]2O)C(N)[C@H](O)[C@@H]1O (stereo not given in full)
inactive: Potency [1] | activity, negative = inhibition [2, 3] 11.9% | activity, negative = inhibition [2, 4] 20% | Potency (3D7) | Potency (AA1029) | Potency (AS120) | Potency (ATS189) | Potency (CP185) | Potency (CP191) | Potency (CP194) | Potency (CP217) | Potency (CP237) | Potency (CP238) | Potency (CP252) | Potency (CP265) | Potency (CP286) | Potency (DFO2036) | Potency (DIV30) | Potency (Dd2) | Potency (N140) | Potency (P94_40)

O=C(O)CC(O)CC(O)/C=C/c1c(C2CC2)nc2ccccc2c1-c1ccc(F)cc1 (stereo not given)
inactive: Potency [1] | activity, negative = inhibition [2, 3] 5.32% | activity, negative = inhibition [2, 4] -2.35% | Potency (3D7) | Potency (AA1029) | Potency (AS120) | Potency (ATS189) | Potency (CP185) | Potency (CP191) | Potency (CP194) | Potency (CP217) | Potency (CP237) | Potency (CP238) | Potency (CP252) | Potency (CP265) | Potency (CP286) | Potency (DFO2036) | Potency (DIV30) | Potency (Dd2) | Potency (N140) | Potency (P94_40)

CCCCN1CC(O)C(O)C(O)C1CO (stereo not given)
inactive: Potency [1] | activity, negative = inhibition [2, 3] 0.477% | activity, negative = inhibition [2, 4] 1.06% | Potency (3D7) | Potency (AA1029) | Potency (AS120) | Potency (ATS189) | Potency (CP185) | Potency (CP191) | Potency (CP194) | Potency (CP217) | Potency (CP237) | Potency (CP238) | Potency (CP252) | Potency (CP265) | Potency (CP286) | Potency (DFO2036) | Potency (DIV30) | Potency (Dd2) | Potency (N140) | Potency (P94_40)

C/C1=C2/[N-]C(C(CC(N)=O)[C@@]2(C)CCC(=O)NCC(C)OP(=O)([O-])O[C@H]2[C@@H](O)[C@@H](n3cnc4cc(C)c(C)cc43)O[C@@H]2CO)[C@]2(C)N=C(/C(C)=C3N=C(/C=C4N=C1C(CCC(N)=O)C\4(C)C)[C@@H](CCC(N)=O)[C@]\3(C)CC(N)=O)[C@@H](CCC(N)=O)[C@]2(C)CC(N)=O.CC(=O)O.[Co] (stereo not given in full)
inactive: Potency [1] | activity, negative = inhibition [2, 3] -2.13% | activity, negative = inhibition [2, 4] -2.9% | Potency (3D7) | Potency (AA1029) | Potency (AS120) | Potency (ATS189) | Potency (CP185) | Potency (CP191) | Potency (CP194) | Potency (CP217) | Potency (CP237) | Potency (CP238) | Potency (CP252) | Potency (CP265) | Potency (CP286) | Potency (DFO2036) | Potency (DIV30) | Potency (Dd2) | Potency (N140) | Potency (P94_40)

CC(=O)N[C@H]1[C@H](O[C@@H]2c3ccc(c(Cl)c3)Oc3cc4cc(c3O[C@@H]3O[C@H](CO)[C@@H](O)[C@H](O)C3C)Oc3ccc(cc3Cl)C[C@H]3NC(=O)[C@@H](N)c5ccc(O)c(c5)Oc5cc(O)cc(c5)[C@H](NC3=O)C(=O)N[C@H]4C(=O)N[C@H]3C(=O)N[C@@H]2C(=O)N[C@@H](C(=O)O)c2cc(O)cc(O[C@H]4O[C@H](CO)[C@@H](O)C(O)[C@@H]4O)c2-c2cc3ccc2O)O[C@H](CO)[C@@H](O)[C@@H]1O (stereo not given in full)
inactive: Potency [1] | activity, negative = inhibition ([2]; at 12.8 µM (top of the series), parasite line A) -7.42% | activity, negative = inhibition ([2]; at 12.8 µM (top of the series), parasite line B) 7.54% | Potency (3D7) | Potency (AA1029) | Potency (AS120) | Potency (ATS189) | Potency (CP185) | Potency (CP191) | Potency (CP194) | Potency (CP217) | Potency (CP237) | Potency (CP238) | Potency (CP252) | Potency (CP265) | Potency (CP286) | Potency (DFO2036) | Potency (DIV30) | Potency (Dd2) | Potency (N140) | Potency (P94_40)

O=C1C(I)=CC(=C(c2cc(I)c(O)c(I)c2)c2ccccc2C(=O)O)C=C1I
inactive: Potency [1] | activity, negative = inhibition [2, 3] 1.17% | activity, negative = inhibition [2, 4] -0.638% | Potency (3D7) | Potency (AA1029) | Potency (AS120) | Potency (ATS189) | Potency (CP185) | Potency (CP191) | Potency (CP194) | Potency (CP217) | Potency (CP237) | Potency (CP238) | Potency (CP252) | Potency (CP265) | Potency (CP286) | Potency (DFO2036) | Potency (DIV30) | Potency (Dd2) | Potency (N140) | Potency (P94_40)

C=C[C@H]1CN2CCC1C[C@H]2[C@H](O)c1ccnc2ccc(OC)cc12 (stereo not given in full)
inactive: Potency [1]
active: Potency ([2]; parasite line A) 141 nM | Potency ([2]; parasite line B) 141 nM | Potency (3D7) 178 nM | Potency (AA1029) 891 nM | Potency (AS120) 1410 nM | Potency (ATS189) 1120 nM | Potency (CP185) 794 nM | Potency (CP191) 708 nM | Potency (CP194) 1070 nM | Potency (CP217) 2820 nM | Potency (CP237) 1260 nM | Potency (CP238) 1580 nM | Potency (CP252) 891 nM | Potency (CP265) 562 nM | Potency (CP286) 1000 nM | Potency (DFO2036) 631 nM | Potency (DIV30) 953 nM | Potency (Dd2) 891 nM | Potency (N140) 631 nM | Potency (P94_40) 1000 nM

OCC1O[C@H](O[C@H]2C(O)C(O)C(O)O[C@@H]2CO)C(O)C(O)C1O (stereo not given in full)
inactive: Potency [1] | activity, negative = inhibition [2, 3] 7.88% | activity, negative = inhibition [2, 4] 6.42% | Potency (3D7) | Potency (AA1029) | Potency (AS120) | Potency (ATS189) | Potency (CP185) | Potency (CP191) | Potency (CP194) | Potency (CP217) | Potency (CP237) | Potency (CP238) | Potency (CP252) | Potency (CP265) | Potency (CP286) | Potency (DFO2036) | Potency (DIV30) | Potency (Dd2) | Potency (N140) | Potency (P94_40)

CC(=O)NC1[C@H](O)C[C@@](O)(C(=O)O)O[C@H]1[C@H](O)[C@H](O)CO (stereo not given in full)
inactive: Potency [1] | activity, negative = inhibition [2, 3] 5.53% | activity, negative = inhibition [2, 4] -8.73% | Potency (3D7) | Potency (AA1029) | Potency (AS120) | Potency (ATS189) | Potency (CP185) | Potency (CP191) | Potency (CP194) | Potency (CP217) | Potency (CP237) | Potency (CP238) | Potency (CP252) | Potency (CP265) | Potency (CP286) | Potency (DFO2036) | Potency (DIV30) | Potency (Dd2) | Potency (N140) | Potency (P94_40)
